In the library only some 1.7% were active in any assay of this set; here they are far more common.
GLP1R cytotox: cytotoxicity counter-screen for GLP-1 receptor inverse agonists; hit rate 0.13% among 410,000; AID 624418; Potency, µM (doses to about 38.3 µM), for the others: at the top dose activity change, negative = inhibition, actives largely listed as inhibitors; HEK293 cAMP-luciferase reporter cells, luminescence, 24 h;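 further: loss of luciferase light is scored as toxicity; on the % scale 0 is the no-effect control and ±100 the full control effect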
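Here, cytotoxicity is scored as loss of luminescence. The MLSMR collection was tested on cells seeded in medium containing 10% Nu serum, with a 24 hr compound exposure preceded by 12 hours of culture.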
GLP1R ag: GLP-1 receptor (human) agonism. P43220. hit rate 0.007% among 380,000. Potency, µM (top dose mostly 45.6 µM), without a hit: at the highest dose activation, usual class: activators. HEK293 GLP-1R CRE-luciferase, luminescence, 4-6 h; cells express a hypersensitive GLP-1R form. AID 624172; further: % of control where 0% means no effect
Target sequence (P43220 whole entry, looked up): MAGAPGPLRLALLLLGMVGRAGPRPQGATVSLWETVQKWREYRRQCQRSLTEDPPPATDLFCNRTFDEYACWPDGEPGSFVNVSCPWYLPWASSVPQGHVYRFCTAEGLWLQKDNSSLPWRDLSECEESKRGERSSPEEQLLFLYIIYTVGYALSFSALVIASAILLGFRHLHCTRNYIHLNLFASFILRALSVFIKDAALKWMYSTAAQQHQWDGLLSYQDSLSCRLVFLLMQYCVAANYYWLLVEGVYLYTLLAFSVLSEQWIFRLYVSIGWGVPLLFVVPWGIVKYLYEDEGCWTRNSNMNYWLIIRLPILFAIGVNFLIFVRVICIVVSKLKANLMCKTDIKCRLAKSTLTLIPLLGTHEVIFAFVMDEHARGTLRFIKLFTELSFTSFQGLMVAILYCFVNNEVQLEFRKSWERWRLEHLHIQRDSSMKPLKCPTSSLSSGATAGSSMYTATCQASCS
PTHR1 agonist: activates the human parathyroid hormone receptor PTHR1 | hit rate 0.075% among 410,000 | Q03431 | HEK293 GP2 PTHR1 cells, GloSensor cAMP luminescence, 1 h | Potency, µM (highest dose often 115 µM), without a hit: at the top dose activation, most hits filed as activators; further: nearly all actives have a fitted effect of over 55% in size
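HEK-293-derived GP2 cells expressing PTHR1 and a GloSensor cAMP reporter, 3,000/well, plated overnight, given luciferin plus IBMX (each 0.5 mM as added) for 1 h at 37 °C, then compound for 1 h at 37 °C. Luminescence was read after 15 min at room temperature.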
GLP-1R inv ag: inverse agonists of human GLP-1 receptor. P43220. HEK293 GLP-1R CRE-luciferase, luminescence, 24 h; GLP-1R form is constitutively active. Potency, µM (top dose mostly 38.3 µM), for the others: at the top dose activity change, negative = inhibition, most hits filed as inhibitors. hit rate 1.6% among 410,000. AID 624417; further: on the % scale 0 is the no-effect control and ±100 the full control effect; nearly all actives have a fitted effect of over 55% in size
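Inverse agonists were sought by their lowering of basal cAMP reporter luciferase output in HEK293 cells stably carrying constitutively active human GLP-1R, after 24 h compound treatment.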
* hit, by the source's call; i = inactive; ? = inconclusive; . = no result shown; [ ] = remark or other dose. The call rests on the fitted dose curve; in most records, active means well fitted curve in the direction sought with a large enough effect; inconclusive means small, poorly fitted or top-dose-only effect, or another doubt; inactive means no such curve, though single readings can be large; an effect the other way counts as inactive or inconclusive. Potency means the concentration at half of the fitted maximal effect.

SMILES	GLP1R cytotox	GLP1R ag	PTHR1 agonist	GLP-1R inv ag
CCN1C(=O)[C@H]2[C@@H](c3ccc(-c4ccc5c(c4)OCO5)cc3)N[C@@](Cc3ccccc3)(C(=O)OC)[C@H]2C1=O	6%	12%	14%	-25%
O=C(c1cc2sccc2n1Cc1ccccc1)N1CCCc2ccccc21	-3%	0%	i	10µM*
CC(C)c1ccc2oc(-c3ccc(Cl)c(NC(=O)c4cccs4)c3)nc2c1	0%	-2%	i	-30%
COc1ccc(-c2cc(-n3c(C(F)(F)F)nc4ccccc43)n(CCC#N)n2)cc1	-4%	0%	i	10µM*
Cc1cc2c3c(c1)C(C)(c1ccccc1)CC(C)(C)N3C(=O)C21C(C#N)=C(N)OC2=C1C(=O)CC(C)(C)C2 (centres undefined)	-24%	-17%	-6%[57.5 µM]	?
COc1cccc(OC)c1C(=O)NC(C)C12CC3CC(CC(C3)C1)C2 (centres undefined)	3%	-5%	i	8.9µM*
O=C(CCl)N(Cc1cc(=O)[nH]c2ccccc12)c1ccccc1	?	-8%	-39%	2.8µM*
CC(=O)c1cccc(NC(=O)CC(c2ccc(C)cc2)N2Cc3ccccc3C2=O)c1 (centres undefined)	-19%	9%	i	-7%
O=C(CCc1ccccc1)NC1(Cc2ccccc2)CCN(CCc2cccs2)C1=O (centres undefined)	12%	19%	i	10µM*
O=C1C2C3CCCC3=C3CCCC3C2C(=O)N1c1cccc(Cl)c1 (centres undefined)	2%	-2%	-6%[57.5 µM]	3.5µM*
COc1cccc(NC(=O)Nc2ccc(C(C)(C)C)cc2)c1	-31%	9%	-30%	6.3µM*
FC(F)(F)c1cccc(N2CCN(C(=S)NC3CCCC3)CC2)c1	?	-2%	-22%[57.5 µM]	7.9µM*
CCOC(=O)C1CCCN(S(=O)(=O)c2cc(-c3onc(C)c3C)ccc2OC)C1 (centres undefined)	-10%	.	-16%	-9%
COc1ccc2c(=O)c(-c3ccc(C)cc3)c(-c3ccccc3)oc2c1	4%	-3%	-8%	7.9µM*
CCN1CC(CN(C)Cc2nc(COc3ccccc3)no2)CC1=O (centres undefined)	9%	3%	i	11%
CC(C)CNC(=O)COC(=O)c1c2c(nc3ccccc13)/C(=C\c1cccs1)CC2	i	-9%	-4%	4.5µM*
COc1ccc(CNc2oc(COc3cccc(C)c3)nc2C#N)cc1	7%	.	-94%	?
CC(C)(C)c1ccc(/C=N/OCC(=O)NCc2ccccc2)cc1	20%	15%	-9%	8.9µM*
CCC(=O)Nc1cccc(-c2ccc(N3CCC(C)CC3)nn2)c1	-6%	-6%	-47%	-13%
CSCC[C@H](NC(=O)[C@@H](Cc1ccc(O[S+](=O)([O-])O)cc1)NC(=O)[C@H](N)CC(=O)O)C(=O)NCC(=O)N[C@@H](Cc1c[nH]c2ccccc12)C(=O)N[C@H](CCSC)C(=O)N[C@H](CC(=O)O)C(=O)N[C@@H](Cc1ccccc1)C(N)=O	.	0%	.	.
COc1ccccc1Nc1nnc(SCc2nnc(-c3cc(OC)c(OC)c(OC)c3)o2)s1	-25%	18%	i	-20%
CCCC(=O)N1c2nc(-c3ccco3)nn2C2(CCCCC2)[C@@H]2CCCC[C@@H]21	1%	.	i	6%
Cc1ccc(NC(=O)CSc2n[nH]c(-c3ccc(F)cc3)n2)cc1F	-5%	.	-10%	-1%
COC(=O)C1=C(C)NC(C)=C(C(=O)O[C@H]2CCN(Cc3ccccc3)C2)C1c1cccc([N+](=O)[O-])c1 (some centres undefined)	.	-4%	.	.
Cc1cc(C)cc(-n2ccnc2SCC(=O)Nc2cccc3ccccc23)c1	2%	-2%	i	?
SMILES	GLP1R cytotox	GLP1R ag	PTHR1 agonist	GLP-1R inv ag
CCCCC(=O)N(C)c1c(CC)nc2c(OCc3ccccc3C)cccn12	6%	9%	-8%	11µM*
CN(C)CC(CCC(CN(C)C)C(O)(c1ccccc1)c1ccccc1)C(O)(c1ccccc1)c1ccccc1 (centres undefined)	?	19%	i	2.8µM*
CCCCCCCCCCCCOCCOCCOCCOCCOCCOCCOCCOCCOCCO	.	9%	.	.
COc1cc([C@@H]2c3cc4c(cc3[C@@H](O[C@@H]3O[C@H]5CO[C@H](C)O[C@H]5[C@H](O)[C@@H]3O)[C@H]3COC(=O)[C@H]23)OCO4)cc(OC)c1OP(=O)(O)O	.	11%	.	.
Cc1c2cnn(CC(=O)NCc3ccc(F)cc3)c(=O)c2c(C)n1Cc1cccc(Cl)c1	-30%	.	-17%	?
CS(=O)(=O)c1ccccc1C(=O)N1CCN(S(=O)(=O)c2ccc(C3CCCCC3)cc2)CC1	-7%	-1%	-35%	10µM*
